Source: PubChem BioAssay (NCATS)
Results filed as inconclusive are left out. Activity calls are given as the source filed them. Unless noted, calls follow the shape of the dose curve; as a rule, active = well fitted curve in the direction sought with a large enough effect; inconclusive = small, poorly fitted or top-dose-only effect, or another doubt; inactive = no such curve, though single readings can be large; an effect the other way counts as inactive or inconclusive.

Assays:
[1] = qHTS drug screen for cell cycle checkpoint inhibitors in PARPi-resistant BRCA-mutant ovarian cancer cell lines. (AID 1963452; calls by dose curve; also: potency is read from the fitted curve at half-maximal effect); conditions: PEO1/OlaR viability, CellTiter-Glo luminescence, 96 h; for Z-AUC: stronger effect = lower value
How it was run: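 PEO1, PEO4 and PEO1/OlaR ovarian cancer cells, 600 per well, exposed 96 h at 37C to a dilution series. Viability read by CellTiter-Glo luminescence, normalized to DMSO and empty wells; activity summarized as Z-AUC.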

[2] = Quantitative High-Throughput drug screen in 47 multiple myeloma cell lines against the NCATS MIPE library collection: KMS11_JCRBsus cell viability assay (AID 1919873); conditions: KMS11 myeloma viability, CellTiter-Glo ATP luminescence, 48 h; series mostly up to 45.8 µM; also: nearly all actives have a fitted effect of over 50% in size; also: potency is read from the fitted curve at half-maximal effect
How it was run: (§1)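 Inhibition of viability over 48 h was scored by ATP content (CellTiter-Glo) in 500-cell wells. Zero and full viability were defined by media-only and DMSO-only wells.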

[3] = qHTS for identification of novel therapeutic agents for treatment of microphthalmiaassociated transcription factor (MiT) renal cell carcinoma (RCC) (AID 1963991; calls by dose curve; also: potency is read from the fitted curve at half-maximal effect); conditions: CellTiter-Glo, 48 h; for z-score: stronger effect = lower value
How it was run: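 Three TFE3-fusion RCC cell lines (UOK109, UOK124, UOK145), 500 cells/well, were exposed to the 1912-compound MIPE 4.0 library for 48 hours at 37 C. Viability was read by CellTiter-Glo luminescence, normalised to DMSO (100%) and empty wells (0%), with 11-concentration curve fits.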

[4] = qHTS profiling for inhibitors of Plasmodium falciparum proliferation (AID 504749); also: potency is read from the fitted curve at half-maximal effect;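 as to activity, negative = inhibition: 0% = DMSO vehicle and full inhibition = artemisinin control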; as to all read-outs here: nearly all actives have a fitted effect of over 60% in size; conditions: P. falciparum in erythrocytes, SYBR Green DNA, 72 h; for activity, negative = inhibition: at 28.7 µM (top of the series)
How it was run: (§2)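 Infected RBCs, 0.3% parasitemia/2.5% Hct final; cpd 72 h, 37 C, 5% CO2; lysis buffer with saponin/triton/SYBR Green I, o/n RT dark; FI 485/535; norm. to artemisinin (0.29 uM) and DMSO.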

3D7 = test: as above; conditions: P. falciparum in erythrocytes, SYBR Green DNA, 72 h; series mostly up to 28.7 µM
How it was run: as §2

[5] = KB-8-5-11 P-gp reporter qHTS against the NCATS DSHEA and TCM libraries (AID 1919977); conditions: KB-8-5-11 cells; series mostly up to 26.1 µM; also: 0% is about no effect
How it was run: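 CellTiter-Glo luminescence measured viability after ~72 h exposure (37C, 5% CO2) of KB-8-5-11 cervical adenocarcinoma cells overexpressing P-gp. Colchicine was omitted during assay. Substances were tested as titrations.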

[6] = Quantitative High-Throughput drug screen in 47 multiple myeloma cell lines against the NCATS MIPE library collection: KMS28BM_JCRB cell viability assay (AID 1919874); conditions: CellTiter-Glo ATP, 48 h; series mostly up to 45.8 µM; also: nearly all actives have a fitted effect of over 35% in size; also: potency is read from the fitted curve at half-maximal effect
How it was run: as §1

7G8 = test: qHTS profiling for inhibitors of Plasmodium falciparum proliferation (AID 504749); also: nearly all actives have a fitted effect of over 60% in size; also: potency is read from the fitted curve at half-maximal effect;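 as to activity, negative = inhibition: 0% = DMSO vehicle and full inhibition = artemisinin control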; conditions: P. falciparum in erythrocytes, SYBR Green DNA, 72 h; series mostly up to 28.7 µM
How it was run: as §2

[7] = measured here: PEO1 parental Z-AUC
[8] = TFE3-RCC UOK109 viability, measured here: UOK109 Z-AUC
[9] = TFE3-RCC viability, measured here: UOK124 Z-AUC
[10] = TFE3-RCC viability, measured here: UOK145 Z-AUC

C/C=C(/C)C(=O)O[C@H]1C(C)=C2[C@H]([C@@H]1OC(=O)CCCCCCC)[C@@](C)(OC(C)=O)C[C@H](OC(=O)CCC)[C@@]1(O)[C@H]2OC(=O)[C@@]1(C)O
Potency [1]: 0.0098 µM (active) | Z-AUC [1, 7]: -2.42 | Z-AUC ([1]; measured here: PEO4 Z-AUC): -2.66

COc1ccc2c(c1)CN(C)CC2c1ccc(Cl)c(Cl)c1 (stereo not drawn)
Potency [2]: 14.8 µM (active)

C[C@H]1CCCC=CC2C[C@H](O)C[C@@H]2[C@H](O)C=CC(=O)O1 (stereo partly drawn)
z-score [3, 8]: -3.99 | z-score [3, 9]: -3.69 | z-score [3, 10]: -5.31

CCCN1CCC[C@H](c2cccc(O)c2)C1
activity, negative = inhibition ([4]; parasite line A): 8.52% (inactive) | activity, negative = inhibition ([4]; parasite line B): -0.779% (inactive) | Potency (3D7): inactive

CC1=C(C/C=C(\C)CCC[C@H](C)CCC[C@H](C)CCCC(C)C)C(=O)c2ccccc2C1=O
outcome [5]: inactive

COC1=CC(C)=C[C@@H](C)[C@@H](O)[C@@H](C)CC(C)=CC=C[C@H](OC)[C@H]([C@@H](C)[C@@H](O)[C@H](C)[C@@]2(O)C[C@@H](O)[C@H](C)[C@@H](C(C)C)O2)OC1=O
Potency [2]: 0.0019 µM (active) | Potency [6]: 20.9 µM (active) | Potency ([3]; TFE3-RCC UOK109 viability): 26.4 µM (active) | z-score [3, 8]: -1.69 | z-score [3, 9]: -2.76 | z-score [3, 10]: -3.22

CCCCCCCCCCCCCCCC[N+](C)(C)C
Potency ([4]; parasite line A): 11.2 µM (active) | Potency (3D7): 8.91 µM (active) | Potency (7G8): 11.2 µM (active)

CCCCCCCCCC(CC)c1ccc(S(=O)(=O)O)cc1 (stereo not drawn)
activity, negative = inhibition ([4]; parasite line A): 4.98% (inactive) | activity, negative = inhibition ([4]; parasite line B): 0.132% (inactive) | Potency (3D7): inactive | Potency (7G8): inactive

O=S(=O)(CC1CS1)c1ccc(Oc2ccccc2)cc1 (stereo not drawn)
Potency [2]: 26.4 µM (active) | Z-AUC [1]: 1.02 (inactive) | Z-AUC [1, 7]: 1.86 | Z-AUC ([1]; measured here: PEO4 Z-AUC): 1.74

CC(C)(C)c1cc(C=C(C#N)C#N)cc(Br)c1O
Z-AUC [1]: 1.28 (inactive) | Z-AUC [1, 7]: 1.11 | Z-AUC ([1]; measured here: PEO4 Z-AUC): 0.988

O=C(O)CNC(=O)c1c(O)c2ccccc2n(Cc2ccccc2)c1=O
Potency [2]: inactive | Potency [6]: inactive | Z-AUC [1]: -0.292 (inactive) | Z-AUC [1, 7]: 0.683 | Z-AUC ([1]; measured here: PEO4 Z-AUC): 0.802

Cc1ccc(Cl)c(O)c1
activity, negative = inhibition ([4]; parasite line A): 9.64% (inactive) | activity, negative = inhibition ([4]; parasite line B): 15% (inactive) | Potency (3D7): inactive | Potency (7G8): inactive

c1ccc(C2(c3ccccc3)CC2C2=NCCN2)cc1 (stereo not drawn)
activity, negative = inhibition ([4]; parasite line A): -23% (inactive) | activity, negative = inhibition ([4]; parasite line B): -12.8% (inactive) | Potency (3D7): inactive

CCCN1CCO[C@@H]2c3cc(O)ccc3OC[C@H]21
Z-AUC [1]: 0.538 (inactive) | Z-AUC [1, 7]: 0.85 | Z-AUC ([1]; measured here: PEO4 Z-AUC): 0.552

CN[C@@H]1C[C@@H](c2ccc(Cl)c(Cl)c2)c2ccccc21
Potency (3D7): inactive | Potency (7G8): 10 µM (active)
